Data on 40 compounds can be found in PubChem BioAssay (NCATS).

Results filed as inconclusive are left out. Calls of active or inactive are those of the source. Calls come from the whole dose curve.

Sequence of Peroxisome proliferator-activated receptor delta (Homo sapiens) (Q03181 whole entry, looked up): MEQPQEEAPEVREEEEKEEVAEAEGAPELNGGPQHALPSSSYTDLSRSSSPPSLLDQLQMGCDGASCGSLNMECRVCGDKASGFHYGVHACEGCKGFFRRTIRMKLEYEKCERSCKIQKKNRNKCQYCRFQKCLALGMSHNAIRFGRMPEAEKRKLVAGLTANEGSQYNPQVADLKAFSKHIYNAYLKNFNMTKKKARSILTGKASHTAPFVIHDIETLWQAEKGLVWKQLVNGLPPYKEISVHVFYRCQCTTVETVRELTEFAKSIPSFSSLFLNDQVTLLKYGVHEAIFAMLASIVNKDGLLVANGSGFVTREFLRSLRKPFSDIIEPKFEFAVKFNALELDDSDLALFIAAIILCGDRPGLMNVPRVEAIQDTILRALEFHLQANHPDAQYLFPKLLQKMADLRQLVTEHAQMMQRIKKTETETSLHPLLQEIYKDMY

The target in the test is Peroxisome proliferator-activated receptor delta (Homo sapiens) (UniProt Q03181). The test can be described thus: qHTS assay for small molecule agonists of peroxisome proliferator-activated receptor delta signaling (AID 588534). The following applies: HEK293T PPARdelta-UAS-bla, beta-lactamase ratio, 18 h; series mostly up to 76.7 µM. The source says:
NIH Chemical Genomics Center [NCGC] U.S. Environmental Protection Agency [EPA] National Institutes of Environmental Health Sciences [NIEHS] National Toxicology Program [NTP] NCGC Assay Overview The Peroxisome proliferator-activated receptors (PPARs) are lipid-activated transcription factors of the nuclear receptor superfamily with three distinct subtypes namely PPAR alpha, PPAR delta (also called PPAR beta) and PPAR gamma. All these subtypes heterodimerizes with Retinoid X receptor (RXR) and have different physiological functions. […] This role of PPAR delta implicates the potential use of its ligands in the treatment of metabolic disorders.
Compounds were screened in a titration series in 1536-well format. […] Concentration-response titration points for each compound were fitted to the Hill equation yielding concentrations of half-maximal stimulation (EC50) and maximal response (efficacy) values. qHTS protocol for PPAR-delta beta-lactamase assay in agonist mode [Step] [Parameter] [Value] [Description] 1. Reagent; 6 uL; 4000 cells/well 2. Incubation; 37 C for 5 hrs 3. Compounds; 23 nL; 0.59 nM to 92 uM 4. […] Incubation; 37 C for 18 hrs 6. Detection reagent; 1 uL of CCF4-dye 7. Incubation; RT for 2 hrs 8. Detection; Fluorescence; Envision plate reader
On the technique in general: Quantitative high-throughput screening tests each substance at several concentrations.
For `O=S(c1ccc(Cl)cc1)c1cc(Cl)c(Cl)cc1Cl` (stereo not given), the outcome was inactive.

On to `NC(=O)NC(N)=O`, for which the result was inactive.

Take `CCSC(=O)N(CC(C)C)CC(C)C`: the outcome was inactive.

`COP(=O)(NC(C)=O)SC` (stereo not given): the result was inactive.

As for `Cc1cccc(C)c1O`, the result was inactive.

Consider `O=C(Nc1ccccc1)Nc1ccnc(Cl)c1`, for which the outcome was inactive.

Consider `Cc1cccc(C(=O)O)c1[N+](=O)[O-]`, for which the outcome was inactive.

Regarding `Nc1ccc(Cl)cc1Cl`, the outcome was inactive.

Take `C=C(C#N)C(=O)OCC`: the outcome was inactive.

Regarding `[CH3][Sn]([Cl])([Cl])[Cl]`, the result was inactive.

Regarding `Cc1c(N)cccc1N`, the result was inactive.

`C[N+]1(C)CCCCC1`: the result was inactive.

As to `CNC(=O)c1ccccc1`, the outcome was inactive.

Consider `CC(=O)CC(=O)Nc1ccccc1`, for which the outcome was inactive.

As for `C[Si](C)(C)Cl`, the outcome was inactive.

`CC(C)COC(=O)COc1cc(Cl)c(Cl)cc1Cl`: the outcome was inactive.

Turning to `O=[N+]([O-])C(CO)(CO)CO`, the outcome was inactive.

Turning to `CCCC1COC(Cn2cncn2)(c2ccc(Cl)cc2Cl)O1` (stereo not given), the result was inactive.

In the case of `c1c[nH]cn1`, the result was inactive.

Regarding `O=C(Cl)c1cccc(C(=O)Cl)c1`, the result was inactive.

`CC(C)Oc1cc(-n2nc(C(C)(C)C)oc2=O)c(Cl)cc1Cl`: the outcome was inactive.

On to `Cc1ccc(C(=O)O)cc1`, for which the result was inactive.

As to `C1CCCNCC1`, the result was inactive.

Consider `Cc1c(N)cccc1[N+](=O)[O-]`, for which the result was inactive.

As for `CCNc1nc(NC(C)C)nc(OC)n1`, the result was inactive.

`O=[N+]([O-])c1ccc(Cl)cc1Cl`: the result was inactive.

On to `CC(O)CC(C)O` (stereo not given), for which the outcome was inactive.

For `CC(O)CN(CC(C)O)CC(C)O` (stereo not given), the result was inactive.

For the compound `O=C(O)CCCCCCCCC(=O)O`, the result was inactive.

In the case of `CCOP(=O)(OCC)SCSCC`, the outcome was inactive.

On to `CC1(C)CC(N)CC(C)(CN)C1` (stereo not given), for which the result was inactive.

On to `CC(C)CCCCOC(=O)c1ccccc1C(=O)OCCCCC(C)C`, for which the result was inactive.

Regarding `CN(C)CCOCCN(C)C`, the outcome was inactive.

`COC(=O)c1ccccc1CS(=O)(=O)NC(=O)Nc1nc(OC)cc(OC)n1`: the result was inactive.

For the compound `FC(F)(F)c1ccccc1Cl`, the result was inactive.

`C=C(C)C(=O)OCCN(C)C`: the outcome was inactive.

On to `Cc1ccccc1C(N)=O`, for which the outcome was inactive.

Regarding `c1ccc(Oc2ccccc2)cc1`, the outcome was inactive.

For the compound `Cc1ccc(S(=O)(=O)N=C=O)cc1`, the result was inactive.

In the case of `CCOP(=O)(SC(C)CC)SC(C)CC` (stereo not given), the result was inactive.
